Source: PubChem BioAssay
The entries come from a sample that favours hits as a whole.
LmPK inhibitor = inhibitors of Leishmania mexicana pyruvate kinase; Q27686; actives 0.37% (n = 290,000); purified LmPK, Kinase-Glo ATP luminescence, 1 h; Potency, µM (doses to about 57.5 µM), usual class: inhibitors
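qHTS format; LmPK 0.1 nM; substrates PEP 0.5 mM and ADP 0.1 mM. One-hour room-temperature incubation, then coupled luciferase luminescence; 0.5 nM enzyme wells mark activation.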
TbPYK inhibitor = inhibitors of Trypanosoma brucei pyruvate kinase. Q57TT1. TbPYK enzyme, Kinase-Glo Plus ATP luminescence, 45 min. Potency, µM (highest dose often 76.8 µM), most hits filed as inhibitors. actives 0.12% (n = 410,000); further: nearly all actives have a fitted effect of over 50% in size
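Enzyme and substrate buffer are dispensed first and compound is pin-transferred. ADP at 130 uM final then starts the reaction, which runs 45 min at room temperature. Detection reagent is added for 10 min before luminescence is imaged.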
FBPA Giardia inh = blocks Giardia fructose-bisphosphate aldolase activity | purified Giardia FBPA | actives 0.71% (n = 290,000) | Potency, µM (doses to about 59.6 µM), actives largely listed as inhibitors | A8B2U2; further: nearly all actives have a fitted effect of over 55% in size
Target sequence (A8B2U2 whole entry, looked up): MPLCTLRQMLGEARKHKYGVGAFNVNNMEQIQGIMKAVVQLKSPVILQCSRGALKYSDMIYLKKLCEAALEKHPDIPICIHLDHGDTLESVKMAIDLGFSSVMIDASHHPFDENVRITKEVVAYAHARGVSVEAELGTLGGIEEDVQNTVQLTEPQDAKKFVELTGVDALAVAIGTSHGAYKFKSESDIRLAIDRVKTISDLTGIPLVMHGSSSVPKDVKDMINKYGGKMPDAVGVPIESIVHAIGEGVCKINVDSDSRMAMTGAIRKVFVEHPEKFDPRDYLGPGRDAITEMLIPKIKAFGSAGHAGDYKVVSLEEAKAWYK
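Giardia FBPA (40 nM reagent) was preincubated 10 min at RT with compound (up to 57.5 uM final), then substrate plus GAPDH/TPI/NAD/arsenate coupling system with diaphorase/resazurin was added; resorufin fluorescence (525/598 nm) was read after 20 min.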
CHX counter = counter-screen hit for Shiga toxin inhibitors, cycloheximide; max response, %; cell reporter, cycloheximide protein synthesis inhibition counterscreen; actives 12% (n = 300,000); in the data active means max response mostly above about 13%, no sharp cut-off; inactive means mostly below about 14%; further: read at 38.3 µM for the half of the compounds with a filed dose
RE007 growth inh = less growth of the S. pombe RE007 Vpr strain; Potency, µM (highest dose often 92.2 µM), usual class: inhibitors; AID 651644; actives 0.21% (n = 360,000); S. pombe RE007 Vpr strain, BacTiter-Glo ATP luminescence, 24 h; active means well fitted falling curve with a large enough effect; inconclusive means small, poorly fitted or top-dose-only effect; inactive means no such curve, though single readings can be large or run the other way; further: nearly all actives have a fitted effect of over 50% in size
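Fission yeast RE007 carrying one integrated HIV-1 vpr copy, seeded at OD 0.01 in PMG+AL medium with 23 nL pinned compound. Grown 24 h at 30 degrees; viability read by BacTiter-Glo luminescence after 5 min.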
Shiga inhibitor = inhibitors of Shiga toxin in Vero cells. Vero cells, Shiga toxin protein synthesis inhibition reporter. inhibition, % at 38.7 µM. actives 9.2% (n = 290,000). AID 2315; in the data active means inhibition mostly above about 28%, no sharp cut-off; inactive means mostly below about 43%
Each line names hits and unclear results; the compound was inactive in the other large screens. Unless noted, the call rests on the fitted dose curve; in most records, active means well fitted curve in the direction sought with a large enough effect; inconclusive means small, poorly fitted or top-dose-only effect, or another doubt; inactive means no such curve, though single readings can be large; an effect the other way counts as inactive or inconclusive.

CN(C)c1ccc(N=Nc2ccc3ncccc3c2)cc1	none (no result: LmPK inhibitor, FBPA Giardia inh, CHX counter, Shiga inhibitor)
CCCSCCCNC(=O)C1CCCN(c2nn3cc(-c4ccc(OC)cc4)nc3s2)C1 (configuration not stated)	none (no result: LmPK inhibitor, FBPA Giardia inh, CHX counter, RE007 growth inh, Shiga inhibitor)
CCOC(=O)C1=C(CSc2nc(-c3ccccc3)ccc2C#N)OC(N)=C(C#N)C1c1ccc(OC)cc1 (configuration not stated)	CHX counter 63
COc1ccc(/C=N/n2cc(-c3ccccc3)nc2N)cc1	CHX counter 28, Shiga inhibitor 43
COc1ccc(NC(=O)c2ccc3c(=O)n4c(nc3c2)CCCCC4)cc1	CHX counter 21 (no result: FBPA Giardia inh)
Cc1ccccc1N1CCN(CC(=O)Nc2ccccc2C(=O)NC2CC2)CC1	none (no result: LmPK inhibitor, FBPA Giardia inh, CHX counter, Shiga inhibitor)
COc1ncccc1-c1nnn(-c2ccc(Cl)nc2)n1	CHX counter 19.6
Cc1nc2cc(N3CCN(C)CC3)c(NC(=O)Cc3ccccc3)cc2c(=O)n1Cc1ccccc1	CHX counter 90, Shiga inhibitor 55
Cc1ccccc1NC(=O)c1ccc(F)c(S(=O)(=O)N(C)C2CCCCC2)c1	none (no result: LmPK inhibitor, FBPA Giardia inh, CHX counter, RE007 growth inh, Shiga inhibitor)
CCn1c(C)nc2cc(C(=O)OC)ccc21	none
O=C(/C=C/c1ccc(Cl)cc1)NCc1cccs1	CHX counter 53, Shiga inhibitor 92
CCCN(CC1CCCO1)C(=O)CCc1nnc(-c2cc(C)on2)o1 (configuration not stated)	CHX counter 16, Shiga inhibitor 51
CNC(=S)N(C)c1ccccc1	none
O=S(=O)(Cc1ccccc1Cl)NCCc1ccccc1	none
CC(C)(C)C(=O)COC(=O)c1ccc(O)cc1	Shiga inhibitor 40
Cc1nc(-c2ccc(Cl)cc2)sc1C1(C)CC(c2ccc(F)cc2)=NO1 (configuration not stated)	CHX counter 25, Shiga inhibitor 47
CCc1ccc(CN(C(=O)c2cc3ccccc3oc2=O)C2CCS(=O)(=O)C2)cc1 (configuration not stated)	CHX counter 27, Shiga inhibitor 72 (no result: FBPA Giardia inh)
COc1ccccc1CNC(=O)c1cc(Sc2cccc(Cl)c2)nc2ccccc12	none (no result: LmPK inhibitor, FBPA Giardia inh, CHX counter, RE007 growth inh, Shiga inhibitor)
Cn1ccc2cc(S(=O)(=O)N3CCCN(C(=O)Nc4ccccc4Br)CC3)ccc21	none (no result: LmPK inhibitor, FBPA Giardia inh, CHX counter, RE007 growth inh, Shiga inhibitor)
COc1cccc2cc(C(=O)NCC3CCCO3)c(=O)oc12 (configuration not stated)	CHX counter 30.4
CC(=O)c1cccc(NC(=S)NCc2ccccc2)c1	none
Cc1nc2c(n1O)CCC/C2=N\O	FBPA Giardia inh inconclusive
Cc1ccnc(NS(=O)(=O)c2ccc(NC(=O)C(C)(C)Oc3ccc(Cl)cc3)cc2)n1	none (no result: LmPK inhibitor, FBPA Giardia inh, CHX counter, RE007 growth inh, Shiga inhibitor)
Brc1ccc(-c2ccc(CNCCSc3nnnn3-c3ccccc3)o2)cc1	none (no result: LmPK inhibitor, FBPA Giardia inh, CHX counter, RE007 growth inh, Shiga inhibitor)
COc1ccccc1CN1CC(C(=O)N2CCC(C(=O)c3ccccc3)CC2)CCC1=O (configuration not stated)	CHX counter 35.5, Shiga inhibitor 58.5 (no result: FBPA Giardia inh)
CN(C(=O)CSc1nc2ccc(NC(=O)COc3ccc(F)cc3)cc2s1)c1ccccc1	none (no result: LmPK inhibitor, FBPA Giardia inh, CHX counter, RE007 growth inh, Shiga inhibitor)
CCc1ccc(NC(=O)c2ccc3c(c2)nnn3CC)cc1	none (no result: LmPK inhibitor, FBPA Giardia inh, CHX counter, RE007 growth inh, Shiga inhibitor)
CC(C)(C)OC(=O)N1CCC(c2nnc(SCc3cccc(Cl)c3)o2)CC1	none (no result: LmPK inhibitor, FBPA Giardia inh, CHX counter, RE007 growth inh, Shiga inhibitor)
Cc1cc(-c2nnc(CCC(=O)N(C)Cc3ccsc3)o2)no1	CHX counter 21
O=C(Nc1cccc(-c2cn3ccccc3n2)c1)C1CC1	CHX counter 35, Shiga inhibitor 46
Cc1ccc(/C=C/C2=NN(Cc3ccc(Cl)c(Cl)c3)C(=O)CC2)cc1	none
COc1ccc(C2=CC(c3ccc(F)cc3)n3nnnc3N2)cc1 (configuration not stated)	none
COC(=O)c1ccccc1NC(=O)C1=CC(c2cccs2)=NS(=O)(=O)N1C	none
CCOC(=O)c1cnc(SCC(=O)Nc2ccc(N3CCOCC3)cc2)nc1N	none (no result: TbPYK inhibitor, RE007 growth inh)
Cc1cc(/C=C2/C(=N)N3C(=NC2=O)SN=C3S(C)(=O)=O)c(C)n1-c1ccc(F)cc1	none
O=C(CSc1nc(=O)[nH]c2c1CCCC2)Nc1ccccc1C(F)(F)F	none (no result: LmPK inhibitor, FBPA Giardia inh, CHX counter, RE007 growth inh, Shiga inhibitor)
Cc1ccc2nc(SCC(=O)Nc3cc(C)on3)[nH]c2c1	none
COc1ccc(-c2csc(NC(=O)C3CC(=O)N(Cc4ccco4)C3)n2)cc1 (configuration not stated)	none
COc1ccccc1Nc1nc(N)nc(CN2CCOCC2)n1	none
CCn1c(C)nc2cc(NC(=O)Nc3cccc(C(C)=O)c3)ccc21	CHX counter 21
O=C(Nc1cccc(Cl)c1)NC1CC2CCC1C2 (configuration not stated)	CHX counter 23.4 (no result: Shiga inhibitor)
COC(=O)Cc1ccc(NC(=O)c2ccc(Br)o2)cc1	LmPK inhibitor inconclusive, CHX counter 34.6, Shiga inhibitor 70.7
O=C(Nc1ccc(Oc2ccccc2)cc1)C1CCCO1 (configuration not stated)	CHX counter 31, Shiga inhibitor 190
COC(=O)c1ccc(COC(=O)c2ccc(SC)cc2OC)cc1	CHX counter 21, Shiga inhibitor 45
Oc1ccc(-c2csc(Nc3ncccn3)n2)cc1	CHX counter 39, Shiga inhibitor 122
Cc1ccc(CNc2ccc3c(c2)nc(C)n3C)cc1	CHX counter 30 (no result: Shiga inhibitor)
Cc1ccnc(NC(=O)CCC2CCCCC2)c1	CHX counter 41.6, Shiga inhibitor 126.2
CCC(C)C(=O)N1CCc2cc(-c3csc(N)n3)ccc21 (configuration not stated)	CHX counter 51.5, Shiga inhibitor 65.2
CCSc1nnc2ccc(-c3cccs3)nn12	none
O=C(NCc1ccccn1)C1CCN(C2CCN(Cc3cccc(F)c3)CC2)CC1	none (no result: LmPK inhibitor, FBPA Giardia inh, CHX counter, Shiga inhibitor)
CC(C)CCC(=O)OC1CCC2C3CCC4=CC(=O)CC[C@]4(C)C3CC[C@]12C (some centres not stated)	none (no result: LmPK inhibitor, FBPA Giardia inh, CHX counter, RE007 growth inh, Shiga inhibitor)
CCC1CO/C(=C(\C(Cl)=C(Cl)Cl)[N+](=O)[O-])N1 (configuration not stated)	none
